{"source": "the supplement of paper PMC9023506", "note": "Where a name gives a salt, the structure may show the parent alone."}
{"tested_on": "Danio rerio larvae (5 dpf)", "test": "activity during first hour (no stimuli), difference vs DMSO (percentage points (treated minus DMSO)); higher = more of the behaviour than the DMSO vehicle control", "details": "10 µM; exposure time: 3 h pre-incubation + 3 h imaging", "in_short": "(§1)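 Five-days-post-fertilisation wild-type zebrafish larvae were held in 96-well ProxiPlates and exposed to each library drug at a final 10 µM, diluted 1000× from DMSO stocks into egg water, with 48 larvae per drug. Exposure lasted 3 h before and 3 h during imaging at 28.5 °C, with images taken every 6 s across a 3-h program of rest, moving coloured lines and acoustic pulses. An ImageJ macro scored movement and upper-half location, and each behaviour score is the treated-group mean minus the vehicle-group mean, expressed in percentage points.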"}
{"compound": "CC(C)n1c(/C=C/C(O)CC(O)CC(=O)O)c(-c2ccc(F)cc2)c2ccccc21", "note": "(stereo unspecified) [Fluvastatin sodium]", "activity during first hour": 1.98}
{"compound": "NC(=O)OCC(COC(N)=O)c1ccccc1", "note": "[Felbamate]", "activity during first hour": -2.12}
{"compound": "COc1cc2nc(N3CCN(C(=O)c4ccco4)CC3)nc(N)c2cc1OC", "note": "[Prazosin hydrochloride]", "activity during first hour": -3.12}
{"compound": "CC1=Nc2ccc(Cl)cc2S(=O)(=O)N1", "note": "[Diazoxide]", "activity during first hour": 6.7}
{"compound": "CCOC(=O)C1=C(C)NC(C)=C(C(=O)OC)C1c1cccc(Cl)c1Cl", "note": "(stereo unspecified) [Felodipine]", "activity during first hour": -12.9}
{"compound": "CCc1ccc(CCOc2ccc(CC3SC(=O)NC3=O)cc2)nc1", "note": "(stereo unspecified) [Pioglitazone hydrochloride]", "activity during first hour": -5.36}
{"compound": "CC(=O)O[C@H]1C(=O)[C@@]2(C)[C@H]([C@H](OC(=O)c3ccccc3)[C@]3(O)C[C@H](OC(=O)[C@H](O)[C@@H](NC(=O)c4ccccc4)c4ccccc4)C(C)=C1C3(C)C)[C@]1(OC(C)=O)CO[C@@H]1C[C@@H]2O", "note": "[Taxol]", "activity during first hour": 1.84}
{"compound": "CN(C)CCc1c[nH]c2ccc(Cn3cncn3)cc12", "note": "[Rizatriptan benzoate]", "activity during first hour": -2.37}
{"compound": "O=c1[nH]c(=O)n([C@H]2C[C@H](O)[C@@H](CO)O2)cc1C(F)(F)F", "note": "[Trifluorothymidine]", "activity during first hour": 1.96}
{"compound": "COC(c1ccccc1)(c1ccccc1)[C@H](Oc1nc(C)cc(C)n1)C(=O)O", "note": "[Ambrisentan]", "activity during first hour": 1.9}
{"compound": "O=C(NCC1CCCCN1)c1cc(OCC(F)(F)F)ccc1OCC(F)(F)F", "note": "(stereo unspecified) [Flecainide acetate]", "activity during first hour": 0.441}
{"compound": "COc1ccc(-c2ccc3cc(C(=O)O)ccc3c2)cc1C12CC3CC(CC(C3)C1)C2", "note": "[Adapalene]", "activity during first hour": -0.0907}
{"compound": "CC(C)OC(=O)C(C)(C)Oc1ccc(C(=O)c2ccc(Cl)cc2)cc1", "note": "[Fenofibrate]", "activity during first hour": 6.44}
{"compound": "CN(C)CC/C=C1/c2ccccc2COc2ccc(CC(=O)O)cc21", "note": "[Olopatadine hydrochloride]", "activity during first hour": -0.591}
{"compound": "CCOC(=O)c1ncn2c1CN(C)C(=O)c1cc(F)ccc1-2", "note": "[Flumazenil]", "activity during first hour": 2.88}
{"compound": "CCCN(CCc1cccs1)[C@H]1CCc2c(O)cccc2C1", "note": "[Rotigotine hydrochloride]", "activity during first hour": -26.8}
{"compound": "CC(C)CN(C[C@@H](O)[C@H](Cc1ccccc1)NC(=O)O[C@H]1CO[C@H]2OCC[C@H]21)S(=O)(=O)c1ccc(N)cc1", "note": "[Darunavir]", "activity during first hour": 12.6}
{"compound": "CNCc1ccc(-c2[nH]c3cc(F)cc4c3c2CCNC4=O)cc1", "note": "[Rucaparib camsylate]", "activity during first hour": -13.6}
{"compound": "Cn1nnc2c(C(N)=O)ncn2c1=O", "note": "[Temozolomide]", "activity during first hour": 7.11}
{"compound": "CC(=O)O[C@]1(C(C)=O)CC[C@H]2[C@@H]3C=C(C)C4=CC(=O)CC[C@]4(C)[C@H]3CC[C@@]21C", "note": "[Megestrol Acetate]", "activity during first hour": -14.3}
{"compound": "C[C@@H](O[C@H]1OCCN(Cc2n[nH]c(=O)[nH]2)[C@H]1c1ccc(F)cc1)c1cc(C(F)(F)F)cc(C(F)(F)F)c1", "note": "[Aprepitant]", "activity during first hour": -7.38}
{"compound": "CN1CCC[C@@H]1Cc1c[nH]c2ccc(CCS(=O)(=O)c3ccccc3)cc12", "note": "[Eletriptan hydrobromide]", "activity during first hour": 4.26}
{"tested_on": "Danio rerio larvae (5 dpf)", "test": "optomotor response to blue moving lines, difference vs DMSO (percentage points (treated minus DMSO)); higher = more of the behaviour than the DMSO vehicle control", "details": "10 µM; exposure time: 3 h pre-incubation + 3 h imaging", "in_short": "as §1"}
{"compound": "COc1c(C)c2c(c(O)c1C/C=C(\\C)CCC(=O)O)C(=O)OC2", "note": "[Mycophenolic acid]", "optomotor response to blue moving lines": 7}
{"compound": "CCCc1nc2c(C)cc(-c3nc4ccccc4n3C)cc2n1Cc1ccc(-c2ccccc2C(=O)O)cc1", "note": "[Telmisartan]", "optomotor response to blue moving lines": 8.47}
{"compound": "Nc1nc(NC2CC2)c2ncn([C@H]3C=C[C@@H](CO)C3)c2n1", "note": "[Abacavir hemisulfate]", "optomotor response to blue moving lines": 2.71}
{"compound": "NC(=O)N1c2ccccc2C=Cc2ccccc21", "note": "[Carbamazepine]", "optomotor response to blue moving lines": 12.9}
{"compound": "N#Cc1ccc2[nH]cc(CCCCN3CCN(c4ccc5oc(C(N)=O)cc5c4)CC3)c2c1", "note": "[Vilazodone hydrochloride]", "optomotor response to blue moving lines": -5.66}
{"compound": "CN/C(=N\\CCSCc1nc[nH]c1C)NC#N", "note": "[Cimetidine]", "optomotor response to blue moving lines": 4.9}
{"compound": "CC(C)N(CCCCOCC(=O)NS(C)(=O)=O)c1cnc(-c2ccccc2)c(-c2ccccc2)n1", "note": "[Selexipag]", "optomotor response to blue moving lines": -1.72}
{"tested_on": "Danio rerio larvae (5 dpf)", "test": "optomotor response to green moving lines, difference vs DMSO (percentage points (treated minus DMSO)); higher = more of the behaviour than the DMSO vehicle control", "details": "10 µM; exposure time: 3 h pre-incubation + 3 h imaging", "in_short": "as §1"}
{"compound": "NC(=O)OCC(COC(N)=O)c1ccccc1", "note": "[Felbamate]", "optomotor response to green moving lines": -9.03}
{"compound": "COc1c(C)c2c(c(O)c1C/C=C(\\C)CCC(=O)O)C(=O)OC2", "note": "[Mycophenolic acid]", "optomotor response to green moving lines": -1.15}
{"compound": "CC1=Nc2ccc(Cl)cc2S(=O)(=O)N1", "note": "[Diazoxide]", "optomotor response to green moving lines": 7.27}
{"compound": "CCOC(=O)C1=C(C)NC(C)=C(C(=O)OC)C1c1cccc(Cl)c1Cl", "note": "(stereo unspecified) [Felodipine]", "optomotor response to green moving lines": -6.01}
{"compound": "CCCc1nc2c(C)cc(-c3nc4ccccc4n3C)cc2n1Cc1ccc(-c2ccccc2C(=O)O)cc1", "note": "[Telmisartan]", "optomotor response to green moving lines": -3.99}
{"compound": "Nc1nc(NC2CC2)c2ncn([C@H]3C=C[C@@H](CO)C3)c2n1", "note": "[Abacavir hemisulfate]", "optomotor response to green moving lines": 6.07}
{"compound": "CN(C)CCc1c[nH]c2ccc(Cn3cncn3)cc12", "note": "[Rizatriptan benzoate]", "optomotor response to green moving lines": 3.24}
{"compound": "O=c1[nH]c(=O)n([C@H]2C[C@H](O)[C@@H](CO)O2)cc1C(F)(F)F", "note": "[Trifluorothymidine]", "optomotor response to green moving lines": 6.4}
{"compound": "CN(C)CC/C=C1/c2ccccc2COc2ccc(CC(=O)O)cc21", "note": "[Olopatadine hydrochloride]", "optomotor response to green moving lines": 5.77}
{"compound": "Cn1nnc2c(C(N)=O)ncn2c1=O", "note": "[Temozolomide]", "optomotor response to green moving lines": -1.84}
{"compound": "CC(=O)O[C@]1(C(C)=O)CC[C@H]2[C@@H]3C=C(C)C4=CC(=O)CC[C@]4(C)[C@H]3CC[C@@]21C", "note": "[Megestrol Acetate]", "optomotor response to green moving lines": -2.03}
{"compound": "CN1CCC[C@@H]1Cc1c[nH]c2ccc(CCS(=O)(=O)c3ccccc3)cc12", "note": "[Eletriptan hydrobromide]", "optomotor response to green moving lines": 6.81}
